Bioassay records (PubChem BioAssay)
Sampled rows, rich in hits. Any-hit rate of the full collection: about 3.4%.
MITF inh: inhibitors of human MITF; O75030; AlphaScreen MITF homodimerization, bead proximity signal; inhibition, % at 2.6 µM; 650,000 tested, 0.91% active; AID 1259374; in the data active = inhibition above about 50%;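 also: 0% = vehicle wells with protein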
TEAD-YAP block: TEAD-YAP interaction inhibition. 640,000 tested, 1.4% active. HEK-TIYL cells, TEAD-Gal4/YAP UAS-luciferase luminescence. inhibition, % at 9.12 µM; in the data active = inhibition above about 32%;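 also: 0% = median of test compound wells and 100% = reference inhibitor wells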
GPR151 ag: activates the human receptor GPR151. PathHunter beta-arrestin GPR151 cells, luminescence. activation, % at 11.2 µM. 650,000 tested, 1% active. Q8TDV0; in the data active = activation above about 4.9%;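 also: 0% = median of compound wells and 100% = cells with positive control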
Target sequence (Q8TDV0 whole entry, looked up): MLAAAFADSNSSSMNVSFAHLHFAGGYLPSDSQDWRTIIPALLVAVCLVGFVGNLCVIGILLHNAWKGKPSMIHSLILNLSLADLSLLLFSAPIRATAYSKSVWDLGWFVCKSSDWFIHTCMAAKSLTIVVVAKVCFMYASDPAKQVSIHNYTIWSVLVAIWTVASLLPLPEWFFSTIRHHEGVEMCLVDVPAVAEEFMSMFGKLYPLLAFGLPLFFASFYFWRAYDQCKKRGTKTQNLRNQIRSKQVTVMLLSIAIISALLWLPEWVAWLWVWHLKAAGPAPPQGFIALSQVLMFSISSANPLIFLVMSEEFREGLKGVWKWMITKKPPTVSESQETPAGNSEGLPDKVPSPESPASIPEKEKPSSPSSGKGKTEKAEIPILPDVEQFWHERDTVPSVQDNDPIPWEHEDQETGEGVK
FBW7 activator: activators of human E3 ligase FBW7 | 650,000 tested, 0.13% active | normalized activity (activation), % at 26.1 µM | Q969H0 | AlphaScreen FBW7–phospho-cyclin E peptide binding, activator screen; in the data active = normalized activity above about 1.9%;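 also: purified mutant Fbw7 with reduced substrate affinity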
MITF inh conf: human MITF inhibition, confirmation | shares compounds with MITF inh | AlphaScreen MITF homodimerization, biotin/His-MITF beads | inhibition, % at 2.6 µM | 4,700 tested, 16% active;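 active = inhibition above a cutoff derived from the DMSO control wells, cut at about 28% in these data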;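 also: 0% = MITF dimer wells with DMSO only; inhibitors lower the bead chemiluminescence by keeping MITF from dimerizing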
AlphaScreen DR: counter-screen: compounds optically interfering with AlphaScreen | shares compounds with MITF inh | AlphaScreen optical interference counterscreen, cell-free | IC50, µM | 480 tested, 6% active; call rule not given here
AlphaScreen intf2: optically interferes with AlphaScreen signal; LysRS AlphaScreen counterscreen, signal interference, triplicate; 4,700 tested, 7.6% active; AID 1259376; inhibition, % at 2.6 µM; shares compounds with MITF inh;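 active = inhibition above a cutoff derived from the DMSO control wells, cut at about 30% in these data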
* marks the source's active call; other numbers are inactive results; / = no result given.

SMILES	MITF inh	TEAD-YAP block	GPR151 ag	FBW7 activator	MITF inh conf	AlphaScreen intf2	others
Fc1ccc(-n2ncc3c(N4CCCCCC4)ncnc32)cc1	8	28	2	1	/	/
O=C1NC2(CCN(Cc3ccc(F)c(F)c3)CC2)Oc2ccccc21	2	-1	1	0	/	/
CCSCCOC(=O)C1=C(C)NC2=C(C(=O)C(C(=O)OC)C(C)C2)C1c1cccc(OCc2ccccc2)c1 (stereo unspecified)	71*	-2	0	0	-18	-8
CCOC(=O)C1CCCN(Cc2cccc(C(F)(F)F)c2)C1 (stereo unspecified)	52*	-3	1	0	9	11
CCN(CCN(C)C)Cc1ccc(F)cc1F	60*	1	0	0	-6	-2
O=C(Cn1c2ccccc2c2cn[nH]c(=O)c21)N1CCN(c2ccccc2)CC1	-6	0	1	0	/	/
CCOC(=O)N1CCN(Cc2ccc3c(c2)OCO3)CC1	-17	-9	1	0	/	/
CCNC(=O)CC1SC(=Nc2ccc(OC)cc2)N(C)C1=O (stereo unspecified)	-8	-10	-2	0	/	/
O=C(Cn1c(=O)oc2cc(Cl)ccc21)Nc1ccc(Cl)cc1F	-7	-4	-2	0	/	/
CN1CCN(C(c2cccnc2)c2ccc3cccnc3c2O)CC1 (stereo unspecified)	34	0	0	0	/	/
O=C(CN(C(=O)c1csnn1)c1cccc([N+](=O)[O-])c1)NCc1ccccc1	11	2	0	0	/	/
COc1cc(CN2CCC(C(=O)NC3CCCC3)CC2)ccc1O	60*	5	0	0	-16	2
c1ccc(-c2ccc(-c3ccccn3)nn2)nc1	86*	44*	-9	0	99*	101*
C=CCNC(=O)c1ccccc1NC(=O)C1CC(=O)N(c2ccc(OC(C)C)cc2)C1 (stereo unspecified)	3	5	1	0	/	/
CC(C)NC(=O)CCC(=O)N1CCOc2ccc(Cl)cc21	2	-3	2	0	/	/
O=C(C[n+]1cccc2ccccc21)c1ccccc1	11	-7	-3	0	/	/
Cc1nnc(C)n1/N=C\c1cccc2ccccc12	66*	2	1	0	-13	-4
COc1ccccc1-c1c(C)nn2c(NCc3cccs3)cc(C)nc12	54*	-5	1	0	1	14
CCOc1cc(CN2CCN(C3CCCC3)CC2)ccc1OC	53*	6	1	0	-2	-7
O=C(N/N=C/c1c(O)ccc2ccccc12)c1c[nH]c2ccccc12	7	8	3	0	/	/
COc1cc(Nc2nc(Nc3cccnc3)nc3c2ncn3-c2ccsc2)cc(OC)c1OC	-1	25	-1	0	/	/
CCN(CC)C(=O)C1CCCN(Cc2ccc(C(F)(F)F)cc2)C1 (stereo unspecified)	53*	14	0	0	-2	-2
Cc1cc(C(=O)N2CCC(Oc3ccc(C(=O)NCCc4ccccc4)cc3)CC2)no1	2	9	0	0	/	/
Cc1ccc2[nH]c(C)c(CCNC(=O)c3cccc([N+](=O)[O-])c3)c2c1	74*	14	0	0	8	17
CO[C@H]1O[C@@H]2O[C@@]3(C)CC[C@H]4[C@H](C)CC[C@@H]([C@H]1C)[C@@]24OO3	9	2	1	0	/	/
SMILES	MITF inh	TEAD-YAP block	GPR151 ag	FBW7 activator	MITF inh conf	AlphaScreen intf2	others
Cc1cc(NC(=O)C(C)NC2CCCC2)no1 (stereo unspecified)	52*	-3	0	0	-2	7
Cc1ccc(NC(=O)CN(C)CC(=O)Nc2ccccc2Oc2ccccc2)cc1	91*	6	-1	0	3	7
Cc1cc(OCCN2CCN(C)CC2)ccc1[N+](=O)[O-]	56*	-32	-2	0	6	11
Cc1cc(NC(=O)C(C)NCCCN(C)C)no1 (stereo unspecified)	63*	-1	1	0	2	12
COc1ccccc1CN1CCN(Cc2ccco2)CC1	77*	-6	0	0	0	12
COc1ccc2oc(=O)c(-c3cn4cccnc4n3)cc2c1	72*	-26	0	0	4	12
COc1ccc(-c2cccc(C(=O)NCc3cccc(C(F)(F)F)c3)n2)cn1	-1	5	0	0	/	/
COC(=O)C(=O)Nc1nnc(C2CCCC2)s1	79*	2	-1	0	9	13
COC(=O)c1oc2ccc(OC)cc2c1N	3	-21	-2	0	/	/
COc1ccccc1N1CCN(c2ccc(C(F)(F)F)cc2[N+](=O)[O-])CC1	24	7	1	0	/	/
CC(C)C(NC(=O)C12CC3CC(CC(C3)C1)C2)C(=O)NN (stereo unspecified)	-6	-9	0	0	/	/
COc1ccccc1-n1c(=S)sc2c(=O)n(-c3ccccc3)c(SCC(=O)c3ccc(Cl)cc3)nc21	68*	-9	0	0	0	0
CCn1nc(C(=O)Nc2nc3ccccc3s2)cc1C	69*	88*	-9	0	-4	-5
O=C(Nc1cc([N+](=O)[O-])ccc1C(=O)NCCc1ccccc1)c1ccccc1	67*	-23	0	0	7	13
COc1cc(Nc2nc(SCC(=O)NCC3CCCO3)nc3ccccc23)cc(OC)c1 (stereo unspecified)	60*	5	0	0	-12	-8
O=[N+]([O-])c1ccccc1S(=O)(=O)N1CCN(Cc2ccccn2)CC1	58*	7	-1	0	13	14
Cc1sc(NC(=O)CCl)nc1-c1ccc2c(c1)CCN2S(C)(=O)=O	18	-10	0	0	/	/
Fc1ccc(CN2CCN(CCCc3ccccc3)CC2)cc1	59*	-4	-1	0	5	0
O=[N+]([O-])c1ccccc1S(=O)(=O)N1CCN(Cc2ccc(Cl)cc2)CC1	73*	4	-1	0	16	13
C=CCc1cc(OC)ccc1OCCNCCCOC	52*	6	-3	0	7	18
O=C(c1ccc2c(c1)OCO2)N1CCN(Cc2ccc3c(c2)OCO3)CC1	-3	-4	-2	0	/	/
CC(=O)c1ccc(NC(=O)/C=C/c2cn(CCC#N)nc2-c2ccc(F)cc2)cc1	0	11	1	0	/	/
Brc1cccc(CN2CCN(Cc3ccco3)CC2)c1	81*	-3	2	0	27	22
Cc1ccccc1NC(=O)C1C2C=CC(C3CC23)C1C(=O)O (stereo unspecified)	17	-7	0	0	/	/
Cc1ccc(S(=O)(=O)Nc2cc(Cl)c(O)c3ncccc23)cc1	22	4	-1	-1	/	/
O=C(NCCN1CCOCC1)c1cccc(-c2ccccc2)c1	75*	-5	0	0	11	6
Cc1ccc(C(=O)COC(=O)c2cc(-c3ccc(C)c(C)c3)nc3ccc(C)cc23)cc1	1	7	0	0	/	/
COc1cc(C(=O)N2CCN(Cc3ccc(Br)cc3)CC2)cc(OC)c1OC	54*	-3	0	0	9	9
CC(C)c1ccc2nc(SCC(=O)N3CCCC3)c(C#N)cc2c1	-6	-30	1	0	/	/
